Shown is part of a subset that was picked to be rich in hits.
GIRK2 activator: GIRK2 channel activators by thallium flux. P48051. HEK293 GIRK2/NPY4 cells, thallium flux fluorescence. activation (% efficacy), % for hits at 37.5 µM. 34,000 tested, under 10 active. AID 1259324;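 active means primary screen hit, no activity in plain HEK293 cells, and in GIRK2-only cells above 5% efficacy rising with concentration; inactive means the rest, including fluorescent compounds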;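 further: efficacy is normalized control-subtracted fluorescence 15 s after thallium addition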
Target sequence (P48051 whole entry, looked up): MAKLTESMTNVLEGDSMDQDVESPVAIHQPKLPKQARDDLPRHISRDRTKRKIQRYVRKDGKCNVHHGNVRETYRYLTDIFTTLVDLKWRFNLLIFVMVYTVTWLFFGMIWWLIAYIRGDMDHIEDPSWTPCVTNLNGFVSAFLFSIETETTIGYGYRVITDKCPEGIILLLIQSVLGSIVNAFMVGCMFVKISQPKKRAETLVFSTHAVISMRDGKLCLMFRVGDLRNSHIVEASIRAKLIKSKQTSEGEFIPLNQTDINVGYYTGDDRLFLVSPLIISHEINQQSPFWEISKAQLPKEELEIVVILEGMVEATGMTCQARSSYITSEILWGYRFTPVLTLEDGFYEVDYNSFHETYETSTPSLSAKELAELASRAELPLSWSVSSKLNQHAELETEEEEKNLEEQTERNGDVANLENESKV
AMPAR-TARP mod: modulators of AMPA receptor GluA2-stargazin complexes. AID 1259245. hit rate 3.5% among 40,000. HEK293 GluA2+stargazin, membrane potential dye (FDSS), glutamate EC50; hits were called plate by plate, in both directions. calls only at 30 µM. O88602+P19491;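 active means any of four per-well response measures lying three or more SD from its plate-wide compound average, in either direction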
Starred values were filed as active, the others as inactive; i = inactive; nt = no result given; + = active, no number; [ ] = remark or other dose.

SMILES	GIRK2 activator	AMPAR-TARP mod
O=C(NCCCn1cccc1)c1ccccc1	i	+
CCCCOc1ccc(NC(=O)N2CCN(Cc3nc(-c4ccco4)cs3)CC2)cc1	i	i
Cn1cccc1C(CNC(=O)C(=O)NC1CCCC1)N1CCCC1 (stereo not given)	i	i
CSc1cccc(NC(=O)C(=O)N2CCN(c3ccccc3F)CC2)c1	nt	i
Cc1ccc(C(=O)CSc2ccc(NC(=O)C(C)C)nn2)c(C)c1	i	i
CSCCC(C)(O)CNC(=O)c1cc2ccccc2o1 (stereo not given)	i	+
COc1ccc(OC)c2sc(N(CCN(C)C)C(=O)c3ccnn3C)nc12	nt	i
O=C(Nc1nc(-c2cccnc2)cs1)C1CCN(S(=O)(=O)c2cccs2)CC1	nt	i
CCOC(=O)c1sc2cccc(F)c2c1S(=O)(=O)Nc1ccc(OC)c(Cl)c1	nt	i
CCS(=O)(=O)c1ccc(C(=O)Nc2sccc2-c2nc3ccccc3s2)cc1	i	i
Cc1cnn(C)c1C(=O)Nc1nnc(-c2ccnn2C)o1	i	i
O=C(C1CC1)N1CCc2ccc(NS(=O)(=O)c3ccc(Cl)s3)cc21	i	+
O=C(Nc1cc(-c2ccccc2)nn1CCO)c1ccco1	i	i
O=C(Cc1cc(-c2ccc(F)cc2F)on1)Nc1ccon1	i	i
CN(C)CCCN(C(=O)c1ccno1)c1nc2ccc(Cl)cc2s1	i	nt
COc1ccc(S(=O)(=O)CCC(=O)Nc2cc(C)cc(C)c2)cc1	i	i
O=C(C1c2ccccc2Oc2ccccc21)N1CCN(c2ccc(-c3ccncc3)nn2)CC1	i	+
O=C(CC(Sc1n[nH]c(-c2ccccc2)n1)c1ccccc1)NCCc1ccccc1 (stereo not given)	nt	i
C#CCn1c(=NC(=O)c2ccn(C)n2)sc2cc3c(cc21)OCCO3	i	i
O=C(c1csc(Nc2ccc(OC(F)F)cc2)n1)N1CCCC1	i	+
COc1ccc(C(CNC(=O)C(=O)Nc2ccc(F)cc2F)N2CCOCC2)cc1 (stereo not given)	i	nt
COCCNC(=O)CCc1csc(NC(=O)c2ccc[nH]c2=O)n1	i	+
COc1ccc(CC(=O)Nc2nc(C)c(C(C)=O)s2)cc1	nt	i
CC(C(=O)Nc1nc2ccccc2s1)N1C(=O)c2ccccc2S1(=O)=O (stereo not given)	nt	+
CCC(=O)Nc1sc2c(c1-c1nc3ccccc3s1)CCN(Cc1ccccc1)C2	nt	i
SMILES	GIRK2 activator	AMPAR-TARP mod
Cc1cccc(Nc2ccc(N3CCN(C(=O)C(C)(C)C)CC3)nn2)n1	i	nt
CC(C)CCN1C(=O)C(C)(C)COc2cc(NC(=O)COc3ccccc3)ccc21	nt	i
CCOc1cccc2sc(NC(=O)c3cc(C)nn3CC)nc12	nt	+
COc1ccc(C(=S)N2CCN(C(=S)c3ccccn3)CC2)cc1	i	nt
Cc1cc(Br)c2nc(-c3ccncc3)oc(=O)c2c1	i	+
COc1ccccc1Nc1nc(N2CCOCC2)c2ccccc2n1	nt	+
COC(=O)c1cc(-c2ccc(OC)cc2OC)n[nH]1	i	i
Cn1c(=O)c2cc(C(=O)NCCCn3ccnc3)sc2n(C)c1=O	i	+
Cn1c(=O)c2cc(C(=O)NCc3ccccc3)sc2n(C)c1=O	i	i
COc1ccc(CCS(=O)(=O)NCC2CCN(Cc3cccs3)CC2)cc1	i	nt
Cc1ccc2nc(NC(=O)CSc3nnc(-c4ccc(=O)n(C)c4)n3C)sc2c1	i	i
CCOc1cccc2sc(NC(=O)c3ccnn3C)nc12	nt	i
O=S(=O)(NC1(c2nc(-c3cnccn3)no2)CCCCC1)c1ccc(F)c(Cl)c1	i	+
CCNc1cc(NCCNS(=O)(=O)c2ccc(-c3csc(C)n3)s2)nc(C)n1	i	nt
O=C(Nc1cccc(-c2cnc3n2CCC3)c1)c1ccc2nc[nH]c2c1	i	+
Cc1nn(C2CCS(=O)(=O)C2)c2nc(-c3cccs3)cc(C(=O)NCc3cccs3)c12 (stereo not given)	i	nt
COc1cc2nc(NC(=O)c3ccc(S(=O)(=O)N(C)C4CCCC4)cc3)sc2cc1OC	nt	i
O=C(CN1CC(c2nc(-c3cccc(C(F)(F)F)c3)no2)C1)Nc1ccc(F)cc1F	i	nt
COC(=O)c1ccccc1NC(=O)CSc1nc2sc(C)cc2c(=O)n1Cc1ccco1	nt	i
COCCn1c(=O)c2c(nc(-n3nc(C)cc3C)n2C)n(C)c1=O	nt	+
COCCNC(=O)Cc1ccc(NC(=O)c2ccc(OC(C)C)cc2)cc1	i	i
CN1CCN(Cc2ccc(NC(=O)Nc3ccc4c(c3)OCO4)cc2)CC1	i	i
CCc1ccc(Oc2cc(N3CCC(C(=O)NCc4ccccc4F)CC3)ncn2)cc1	i	+
CCCN1CCCc2cc(CCNC(=O)C(=O)Nc3cccc(Cl)c3C)ccc21	nt	i
CCOc1ccc2ccccc2c1C(=O)NCC(c1cccc(OC)c1)N1CCOCC1 (stereo not given)	i	+
SMILES	GIRK2 activator	AMPAR-TARP mod
Cc1cc(C)c2c(n1)nn1c(NCCC3=CCCCC3)cc(C)nc21	i	i
COc1ccc(C(=O)NCC(c2cccc(OC)c2)N2CCOCC2)cc1 (stereo not given)	i	i
CC(O)CNC(=O)C(=O)NCc1cccs1 (stereo not given)	i	i
CC(=O)c1cc(C(=O)OCC(=O)Nc2cccc(Br)c2)c2ccccn12	nt	i
O=C(Nc1ccc(Cl)cc1)c1ccc(=O)n(Cc2cccc(Cl)c2)c1	i	i
COc1ccc(OC)c(-c2ccc(=O)n(CCNC(=O)Nc3ccccc3)n2)c1	i	i
Cc1ccc(C)c(N2C(=O)N(Cc3ccccc3F)C3CS(=O)(=O)CC32)c1 (stereo not given)	i	+
COCCN=Cc1c(NCCOC)nc2ccccn2c1=O	i	+
Cc1ccc([N+](=O)[O-])cc1NC(=O)c1ccc(=O)n(Cc2cccc(C(F)(F)F)c2)c1	i	i
O=C(Cc1cccs1)NCC1(c2ccccc2)CCOCC1	i	i
Cn1nc(NC(=O)CSCc2ccccc2)c2c1NC(=O)CC2c1cccs1 (stereo not given)	i	i
COc1ccc2nc(-c3ccc(C)c(NC(=O)c4ccccc4Cl)c3)cn2n1	i	nt
COC(=O)c1c(NC(=O)c2ccno2)sc2c1CCN(Cc1ccccc1)C2	i	nt
O=C(COc1ncccn1)N1CCN(c2ccc(Nc3ccccn3)nn2)CC1	i	+
O=C1/C(=C/c2ccc(Cl)c(Cl)c2)Oc2cc(O)ccc21	nt	i
CCOc1ccc(-c2ccc(N3CCN(C(=O)c4ccccc4C(=O)c4ccccc4)CC3)nn2)cc1	i	i
CC(C)(C)NC(=O)NCCCS(=O)(=O)N1CCN(c2ccccc2)CC1	i	i
CCN(C(=O)Cn1cc(-c2ccccc2)c(N2CCOCC2)n1)c1cccc(C)c1	i	+
COC(=O)c1ccsc1NC(=O)CC1Nc2cc(C)c(C)cc2NC1=O (stereo not given)	i	+
COc1ccc(Cl)cc1S(=O)(=O)Nc1ccc2c(c1)N(C(=O)C(C)(C)C)CC2	i	+
CS(=O)(=O)c1ccc(CC(=O)N2CCN(c3nc4c(Cl)cccc4s3)CC2)cc1	nt	i
CCCn1c(CCNC(C)=O)nc2ccccc21	i	i
CS(=O)(=O)c1ccc2nc(NC(=O)Cn3cccn3)sc2c1	i	i

High-throughput results: PubChem, several laboratories
